One may read the AC50 as the midpoint of the concentration-response curve, whichever way the signal moves.

Results filed as inconclusive are left out. Calls of active or inactive are those of the source. How the source made its calls, unless noted: active means hit-call score of the fitted dose curve at least 0.9, where 1 is the maximum; inconclusive means response in the unintended direction; inactive means score below 0.9.

The results in this text go back to PubChem BioAssay (EPA / NIEHS).

The target of experiment [1] is Glucocorticoid receptor (Homo sapiens) (UniProt P04150). Put plainly: ATG_GR_TRANS: Attagene TRANS-FACTORIAL HepG2 Assay for human Glucocorticoid Receptor (GR) (AID 2282978).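 Further: activators score as hits since higher reporter transcript over DMSO is fitted.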 The settings on record: HepG2 Attagene TRANS GR reporter, mRNA transcription. The procedure, abridged: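 HepG2 cells transiently transfected with GAL4-UAS reporter units and exogenous GR-Gal4 chimera, dosed 24 h. Reporter mRNA by RT-PCR, FAM labeling, HpaI digest and capillary electrophoresis; gain-of-signal fit versus DMSO.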

Experiment [2] addresses Bile acid receptor (Homo sapiens) (UniProt Q96RI1). Kind of experiment: ATG_FXR_TRANS: Attagene TRANS-FACTORIAL HepG2 Assay for Farnesoid X Receptor (FXR) (AID 2282979).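 Further: hits raise reporter mRNA above DMSO so AC50 marks FXR activation.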 The settings on record: HepG2 Attagene TRANS FXR-GAL4 reporter transcription. The procedure, abridged:
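Read-out: fluorescent reporter transcripts quantified by capillary electrophoresis after RT-PCR of total RNA. Source cells were HepG2 transiently carrying chimeric NR-GAL4 plus GAL4-UAS reporter units, dosed 24 h. Activity fitted upward relative to DMSO baseline.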

The target of experiment [3] is Oxysterols receptor LXR-alpha (Homo sapiens) (UniProt Q13133). Put plainly: ATG_LXRa_TRANS: Attagene TRANS-FACTORIAL HepG2 Assay for human Liver X Receptor alpha (LXRa) (AID 2282980). To be noted: HepG2 Attagene TRANS reporter, LXRa transactivation. The essentials:
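Read-out: reporter transcript levels by RT-PCR plus capillary electrophoresis, fluorescence intensity. Transiently transfected HepG2, exogenous NR-GAL4 chimera, GAL4-UAS reporters; 24 h compound exposure. Activity = increase over DMSO negative control.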

Experiment [4] concerns the target Oxysterols receptor LXR-beta (Homo sapiens) (UniProt P55055). Kind of experiment: ATG_LXRb_TRANS: Attagene TRANS-FACTORIAL HepG2 Assay for human Liver X Receptor beta (LXRb) (AID 2282981). The settings on record: HepG2 Attagene TRANS GAL4-LXRb reporter, mRNA. The procedure, abridged: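 In this TRANS format, exogenous chimeric NR-Gal4 protein activity, not endogenous factors, drives reporter expression in transfected human HepG2 cells. Exposure lasted 24 h; reporter mRNA was read by fluorescent capillary electrophoresis.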

Experiment [5] in a line: ATG_M_06_TRANS: Attagene TRANS-FACTORIAL HepG2 Assay for M06 Transcription Factor (Internal Marker) (AID 2282983). To be noted: HepG2 Attagene TRANS M06 internal marker reporter. The essentials: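 After a 24 h chemical treatment of transfected HepG2, RNA underwent DNase I treatment, reverse transcription and reporter-specific PCR; labelled, HpaI-digested products were sized by capillary electrophoresis. Signal increase relative to DMSO defined activity.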

Experiment [6] can be described thus: ATG_M_32_TRANS: Attagene TRANS-FACTORIAL HepG2 Assay for M32 Transcription Factor (Internal Marker) (AID 2282984).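 On outcome: transcript level of a background control reporter unit measured by RT-PCR and capillary electrophoresis.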 The settings on record: HepG2 Attagene TRANS M32 internal marker reporter. The procedure, abridged: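 Human hepatoma HepG2, transient MRTU transfection, 24 h treatment. RNA → RT-PCR → fluorescent primer extension → HpaI digest (2 h, 37 C) → CE. Positive-direction fit vs DMSO.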

Experiment [7] deals with Transcriptional activator Myb (Homo sapiens) (UniProt P10242). Put plainly: ATG_Myb_CIS: Attagene CIS-FACTORIAL HepG2 Assay for human Myeloblastosis (Myb) Proto-Oncogene Transcription Factor (AID 2282986; active means hit-call score of the fitted dose curve at least 0.9, where 1 is the maximum; inactive means score below 0.9). The settings on record: HepG2 Attagene CIS-FACTORIAL Myb reporter transcription; actives raise or lower the signal. The essentials:
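Transiently transfected HepG2 cells carrying a multiplexed cis-promoter reporter set report endogenous Myb activity after 24 h compound exposure. Reporter mRNA is read by RT-PCR with capillary electrophoresis of fluorescent products, fitted bidirectionally against DMSO.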

Experiment [8] deals with Hepatocyte nuclear factor 4-alpha (Homo sapiens) (UniProt P41235). Put plainly: ATG_HNF4a_TRANS: Attagene TRANS-FACTORIAL HepG2 Assay for human Hepatocyte Nuclear Factor 4 alpha (HNF4a) (AID 2282982). To be noted: HepG2 HNF4a transactivation reporter, mRNA readout. The procedure, abridged: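 Cells used were human HepG2, transiently carrying GAL4-UAS reporter units read out against exogenous NR-GAL4 chimeras. Reporter transcript levels after 24 h dosing were quantified by fluorescent RT-PCR and capillary electrophoresis.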

For experiment [9], the target named is Nuclear receptor subfamily 4 group A member 2 (Homo sapiens) (UniProt P43354). Put plainly: ATG_NURR1_TRANS: Attagene TRANS-FACTORIAL HepG2 Assay for human Nuclear Receptor Related Protein 1 (NURR1) (AID 2282985). The settings on record: HepG2 Attagene TRANS reporter, mRNA readout. The essentials: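 After 24 h chemical dosing, total RNA from transiently transfected HepG2 cells was reverse-transcribed and reporter cDNA PCR-amplified, FAM-labelled and analysed by capillary electrophoresis. Activity fitted in positive direction, DMSO as negative control.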

Experiment [10] concerns the target Estrogen-related receptor gamma (Homo sapiens) (UniProt P62508). Kind of experiment: ATG_ERRg_TRANS: Attagene TRANS-FACTORIAL HepG2 Assay for human Estrogen-Related Receptor gamma (ERRg) (AID 2282977).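 Further: hits increase reporter signal over DMSO so potencies reflect activators.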 To be noted: HepG2 Attagene TRANS reporter, ERRg transactivation. The procedure, abridged:
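HepG2 cells transiently transfected with multiplexed GAL4-UAS reporter units driven by chimeric NR-Gal4 proteins; 24 h exposure. Reporter mRNA quantified by RT-PCR, fluorescent labelling, HpaI digestion and capillary electrophoresis; gain of signal vs DMSO.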

Nuclear receptor subfamily 4 group A member 2 (Homo sapiens), sequence (P43354 whole entry, looked up): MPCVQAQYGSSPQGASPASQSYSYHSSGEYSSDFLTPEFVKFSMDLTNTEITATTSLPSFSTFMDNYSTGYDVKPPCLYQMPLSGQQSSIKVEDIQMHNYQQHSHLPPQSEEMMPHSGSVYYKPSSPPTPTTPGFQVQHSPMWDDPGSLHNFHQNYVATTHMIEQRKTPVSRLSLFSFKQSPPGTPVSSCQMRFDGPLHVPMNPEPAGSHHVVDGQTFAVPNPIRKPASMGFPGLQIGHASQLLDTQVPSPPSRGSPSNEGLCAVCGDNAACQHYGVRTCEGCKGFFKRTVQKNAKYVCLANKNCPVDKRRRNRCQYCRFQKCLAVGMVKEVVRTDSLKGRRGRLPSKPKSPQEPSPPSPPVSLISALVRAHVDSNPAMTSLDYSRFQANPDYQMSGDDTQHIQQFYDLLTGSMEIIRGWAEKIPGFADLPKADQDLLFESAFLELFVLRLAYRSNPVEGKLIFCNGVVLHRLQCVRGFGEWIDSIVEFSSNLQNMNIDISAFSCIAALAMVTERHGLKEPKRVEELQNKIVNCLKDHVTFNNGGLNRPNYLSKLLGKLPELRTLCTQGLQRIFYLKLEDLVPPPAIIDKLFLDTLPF
Oxysterols receptor LXR-beta (Homo sapiens), sequence (P55055 whole entry, looked up, the tested form may be a part): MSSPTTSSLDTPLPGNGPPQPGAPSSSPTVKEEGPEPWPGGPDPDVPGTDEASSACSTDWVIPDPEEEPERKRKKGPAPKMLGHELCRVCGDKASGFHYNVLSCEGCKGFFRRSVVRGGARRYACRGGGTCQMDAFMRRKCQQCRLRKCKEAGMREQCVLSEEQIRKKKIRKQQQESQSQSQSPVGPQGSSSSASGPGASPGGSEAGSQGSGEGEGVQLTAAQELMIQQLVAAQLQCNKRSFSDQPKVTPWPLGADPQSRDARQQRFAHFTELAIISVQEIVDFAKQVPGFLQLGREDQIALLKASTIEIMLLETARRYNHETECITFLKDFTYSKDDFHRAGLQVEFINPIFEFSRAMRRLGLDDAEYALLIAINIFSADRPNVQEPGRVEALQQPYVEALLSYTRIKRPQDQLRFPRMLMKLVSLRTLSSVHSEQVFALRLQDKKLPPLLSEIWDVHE
Estrogen-related receptor gamma (Homo sapiens), sequence (P62508 whole entry, looked up, the tested form may be a part): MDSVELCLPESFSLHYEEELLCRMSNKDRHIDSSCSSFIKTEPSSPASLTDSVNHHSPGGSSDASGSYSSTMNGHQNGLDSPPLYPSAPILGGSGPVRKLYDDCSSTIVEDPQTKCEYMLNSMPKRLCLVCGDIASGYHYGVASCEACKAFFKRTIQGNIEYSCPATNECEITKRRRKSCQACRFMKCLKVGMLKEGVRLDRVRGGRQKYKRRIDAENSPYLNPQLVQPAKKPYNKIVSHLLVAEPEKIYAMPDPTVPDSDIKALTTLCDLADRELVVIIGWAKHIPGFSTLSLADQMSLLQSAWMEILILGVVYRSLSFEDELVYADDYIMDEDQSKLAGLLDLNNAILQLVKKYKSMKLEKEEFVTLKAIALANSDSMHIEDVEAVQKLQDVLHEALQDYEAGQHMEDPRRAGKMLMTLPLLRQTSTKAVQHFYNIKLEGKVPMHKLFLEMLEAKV
Bile acid receptor (Homo sapiens), sequence (Q96RI1 whole entry, looked up, the tested form may be a part): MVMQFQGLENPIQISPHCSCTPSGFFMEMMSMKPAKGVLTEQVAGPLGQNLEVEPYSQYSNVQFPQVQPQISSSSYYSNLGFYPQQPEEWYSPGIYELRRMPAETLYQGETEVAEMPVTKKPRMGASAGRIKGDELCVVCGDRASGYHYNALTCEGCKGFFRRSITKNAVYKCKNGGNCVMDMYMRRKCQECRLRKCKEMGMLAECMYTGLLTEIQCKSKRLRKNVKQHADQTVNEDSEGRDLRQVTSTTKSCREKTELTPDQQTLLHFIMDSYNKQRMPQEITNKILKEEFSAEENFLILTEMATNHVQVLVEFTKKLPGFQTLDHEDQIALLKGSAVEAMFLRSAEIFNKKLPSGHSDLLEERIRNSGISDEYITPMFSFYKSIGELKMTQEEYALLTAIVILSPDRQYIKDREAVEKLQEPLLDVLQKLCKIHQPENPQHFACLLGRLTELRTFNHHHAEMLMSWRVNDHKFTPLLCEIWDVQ
Hepatocyte nuclear factor 4-alpha (Homo sapiens), sequence (P41235 whole entry, looked up, the tested form may be a part): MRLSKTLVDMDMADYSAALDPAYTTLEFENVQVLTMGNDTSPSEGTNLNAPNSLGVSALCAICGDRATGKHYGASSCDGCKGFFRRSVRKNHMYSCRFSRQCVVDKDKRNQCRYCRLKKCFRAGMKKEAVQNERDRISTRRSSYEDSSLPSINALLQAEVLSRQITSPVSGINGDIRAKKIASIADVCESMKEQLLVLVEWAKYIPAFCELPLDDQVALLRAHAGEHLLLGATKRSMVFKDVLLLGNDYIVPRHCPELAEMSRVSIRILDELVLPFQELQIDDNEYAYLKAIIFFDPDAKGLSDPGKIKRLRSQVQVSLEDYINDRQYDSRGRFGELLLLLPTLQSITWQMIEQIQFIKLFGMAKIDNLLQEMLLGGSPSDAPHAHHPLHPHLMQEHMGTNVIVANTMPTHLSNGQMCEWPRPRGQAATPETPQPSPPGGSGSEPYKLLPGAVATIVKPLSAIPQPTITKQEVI
Oxysterols receptor LXR-alpha (Homo sapiens), sequence (Q13133 whole entry, looked up, the tested form may be a part): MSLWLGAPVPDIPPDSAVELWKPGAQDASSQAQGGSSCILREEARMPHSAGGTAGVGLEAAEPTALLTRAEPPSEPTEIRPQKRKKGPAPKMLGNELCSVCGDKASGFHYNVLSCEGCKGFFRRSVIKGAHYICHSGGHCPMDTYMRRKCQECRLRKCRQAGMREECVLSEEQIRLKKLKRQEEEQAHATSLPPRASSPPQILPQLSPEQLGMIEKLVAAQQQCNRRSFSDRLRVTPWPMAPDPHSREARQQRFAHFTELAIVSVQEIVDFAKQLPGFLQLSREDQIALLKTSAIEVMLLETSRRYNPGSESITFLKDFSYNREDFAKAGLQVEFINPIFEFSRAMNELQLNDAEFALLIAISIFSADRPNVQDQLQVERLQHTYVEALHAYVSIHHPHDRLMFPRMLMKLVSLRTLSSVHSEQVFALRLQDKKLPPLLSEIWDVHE
Glucocorticoid receptor (Homo sapiens), sequence (P04150 whole entry, looked up, the tested form may be a part): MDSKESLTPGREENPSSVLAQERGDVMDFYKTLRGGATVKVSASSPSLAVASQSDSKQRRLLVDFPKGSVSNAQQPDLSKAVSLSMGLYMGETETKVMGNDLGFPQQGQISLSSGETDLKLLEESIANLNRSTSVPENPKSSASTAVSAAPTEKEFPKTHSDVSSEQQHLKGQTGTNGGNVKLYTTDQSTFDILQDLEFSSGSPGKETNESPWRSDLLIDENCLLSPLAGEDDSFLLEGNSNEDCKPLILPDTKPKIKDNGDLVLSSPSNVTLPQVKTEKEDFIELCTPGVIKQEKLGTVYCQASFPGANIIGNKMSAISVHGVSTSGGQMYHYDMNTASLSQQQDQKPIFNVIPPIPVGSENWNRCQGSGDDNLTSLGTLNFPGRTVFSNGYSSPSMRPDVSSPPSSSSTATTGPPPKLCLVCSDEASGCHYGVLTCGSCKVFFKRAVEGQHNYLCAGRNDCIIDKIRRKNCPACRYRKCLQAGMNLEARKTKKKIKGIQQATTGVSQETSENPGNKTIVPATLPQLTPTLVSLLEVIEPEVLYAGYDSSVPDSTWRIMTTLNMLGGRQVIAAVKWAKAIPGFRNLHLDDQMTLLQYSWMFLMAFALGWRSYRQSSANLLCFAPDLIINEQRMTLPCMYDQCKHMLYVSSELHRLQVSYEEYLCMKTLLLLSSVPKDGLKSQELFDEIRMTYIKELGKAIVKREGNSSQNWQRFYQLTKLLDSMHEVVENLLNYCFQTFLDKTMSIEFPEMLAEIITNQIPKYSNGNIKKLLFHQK
Transcriptional activator Myb (Homo sapiens), sequence (P10242 whole entry, looked up): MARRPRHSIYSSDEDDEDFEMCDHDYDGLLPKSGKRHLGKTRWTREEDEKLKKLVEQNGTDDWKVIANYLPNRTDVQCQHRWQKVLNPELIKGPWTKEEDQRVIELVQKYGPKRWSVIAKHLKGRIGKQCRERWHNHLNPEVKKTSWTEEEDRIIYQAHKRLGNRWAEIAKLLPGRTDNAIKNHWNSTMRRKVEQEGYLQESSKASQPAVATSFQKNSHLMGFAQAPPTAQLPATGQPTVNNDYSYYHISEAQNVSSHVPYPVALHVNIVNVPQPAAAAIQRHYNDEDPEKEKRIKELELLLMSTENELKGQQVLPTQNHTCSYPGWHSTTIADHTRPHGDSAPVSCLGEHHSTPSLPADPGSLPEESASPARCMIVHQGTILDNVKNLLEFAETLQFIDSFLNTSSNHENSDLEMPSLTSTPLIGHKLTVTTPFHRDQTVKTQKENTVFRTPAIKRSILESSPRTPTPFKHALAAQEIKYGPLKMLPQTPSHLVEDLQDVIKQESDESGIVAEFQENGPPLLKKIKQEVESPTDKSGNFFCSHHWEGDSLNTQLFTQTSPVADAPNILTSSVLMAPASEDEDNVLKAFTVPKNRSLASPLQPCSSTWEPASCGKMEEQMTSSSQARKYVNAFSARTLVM

`CCC1COC(=O)O1` (stereo unspecified): the compound was classed as inactive in [1], in experiment [2], in experiment [3], in experiment [4], in experiment [5] and in experiment [6]. For the same compound, the compound was classed as inactive in [7].

As for `c1ccc(-c2nc3ccccc3[nH]2)cc1`, the result in experiment [1], in [2], in [3], in experiment [4], in [8] and in [5] was inactive. Also, the result in experiment [6], in experiment [9] and in experiment [7] was inactive.

In the case of `CCCCCCCCCCCCC`, the call in experiment [1], in experiment [2], in [4], in experiment [8], in experiment [5] and in [6] was inactive. Moreover, the result in experiment [9] and in experiment [7] was inactive.

For the compound `CC(C)=CCl`, the call in experiment [1], in experiment [2], in experiment [4], in experiment [8], in experiment [5] and in experiment [6] was inactive. Also, the compound was classed as inactive in experiment [9] and in experiment [7].

For `CCOc1ccc(NC(N)=O)cc1`, the result in experiment [1], in [2], in experiment [3], in experiment [4], in experiment [5] and in experiment [6] was inactive. Further, the result in experiment [9] and in experiment [7] was inactive.

On to `CCN1CCCC1=O`, for which the compound was called inactive in experiment [1], in [2], in [3], in experiment [5], in experiment [6] and in experiment [9]. Moreover, the compound was called inactive in experiment [7].

For `Cn1cccc1`, the result in experiment [10], in [3], in experiment [8], in experiment [6] and in experiment [7] was inactive.

Regarding `O=C(O)CC(C(=O)O)S(=O)(=O)O` (stereo unspecified), the compound was called inactive in [10], in [6] and in experiment [7].

As for `O=C(O)C(F)(F)C(F)(F)C(F)(F)C(F)(F)C(=O)O`, the call in experiment [10], in experiment [2], in experiment [9] and in [7] was inactive.

As for `CCc1cccc(C)c1N(C(=O)CS(=O)(=O)O)C(C)COC` (stereo unspecified), the call in [1], in experiment [2], in experiment [3], in experiment [5], in [6] and in [9] was inactive. Further, in experiment [7], the outcome was inactive.

`CCc1cccc(CC)c1`: the outcome in experiment [1], in experiment [2], in [3], in experiment [5] and in experiment [7] was inactive.

As to `CCCCCCCOC(=O)c1ccc(O)cc1`, the result in experiment [1], in experiment [2], in [4], in experiment [8], in experiment [5] and in experiment [6] was inactive. Also, the compound was classed as inactive in [9] and in [7].

`O=C(OCc1ccccc1)c1ccc(O)cc1`: the outcome in experiment [1], in experiment [2], in experiment [3], in experiment [4], in [5] and in [7] was inactive. Besides, in experiment [9], the concentration at half-maximal activity (AC50) is 158 µM (active).

On to `CC(=O)CCC=C(C)C`, for which the call in experiment [10], in [3], in [5] and in experiment [7] was inactive.

Consider `CC1(C)CCC[C@]2(C)[C@H]3CC(=O)O[C@]3(C)CC[C@@H]12`, for which the compound was called inactive in experiment [1], in experiment [2], in experiment [3], in [4], in experiment [6] and in experiment [7].

For `CC(C)OC(=O)c1ccccc1`, the compound was called inactive in experiment [10], in experiment [8], in [5] and in [7].

On to `c1ccc2sc(SSN3CCOCC3)nc2c1`, for which the call in [10], in experiment [3], in [4], in experiment [8], in experiment [5] and in experiment [6] was inactive. Further, the compound was called inactive in experiment [9] and in [7].

Consider `N=C1C=CC(=C(c2ccc(N)cc2)c2ccc(N)cc2)C=C1`, for which the compound was classed as inactive in [10], in [5], in [6] and in experiment [9]. For the same compound, in experiment [7], the AC50 is 24.9 µM (active).

Take `C=CC(=O)OCCCCCCOC(=O)C=C`: the result in experiment [10], in experiment [3], in experiment [4], in [5], in [6] and in experiment [9] was inactive. For the same compound, the compound was called inactive in experiment [7].

As for `O=C(Nc1ccccc1)c1cc(Cl)ccc1O`, the call in experiment [1], in [2], in experiment [3], in experiment [4], in experiment [8] and in experiment [6] was inactive. Moreover, in [7], the compound was called inactive.

As for `C/C=C/C=C/CCCCCCCO`, the call in experiment [1], in experiment [2], in [3], in experiment [4], in experiment [9] and in experiment [7] was inactive. The AC50 in [6] was 100 µM (active).

As for `COc1ccc(C(=O)c2ccccc2)c(O)c1`, the compound was classed as inactive in experiment [1], in experiment [2], in experiment [4], in experiment [5], in experiment [6] and in [9]. The compound was classed as inactive in [7].

`O=C1CCCN1C1CCCCC1`: the call in [10], in experiment [2] and in [7] was inactive.

Consider `CC1(C)[C@@H]2CC[C@@]1(C)C(=O)C2`, for which the outcome in [10], in experiment [6], in experiment [9] and in experiment [7] was inactive.

For `CCCCCCCC(=O)OCC`, the outcome in experiment [10], in [2], in [4], in experiment [9] and in experiment [7] was inactive.

In the case of `CC(C)c1ccc2ncccc2c1`, the call in [10], in experiment [2], in experiment [5] and in experiment [7] was inactive.

As to `C=CCCCCCCCCC=O`, the outcome in experiment [10], in [3], in experiment [8], in [5], in [6] and in experiment [9] was inactive. Moreover, in experiment [7], the outcome was inactive.

`CCC(C)c1ccccc1` (stereo unspecified): the call in [1], in [2], in [3], in experiment [4], in [5] and in [6] was inactive. Further, in [7], the result was inactive.
